Most compounds without a hit are left out; they make up all but 5.2% or so of the library.
TrxR1 substrate – substrates of rat thioredoxin reductase 1; AID 588456; Potency, µM (titrated, usually from 114 µM), inactives show at the highest dose activity change, negative = substrate turnover; actives 0.01% (n = 390,000); O89049; purified TrxR1 substrate turnover, NADPH consumption readout; also: nearly all actives have a fitted effect of over 50% in size
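Rat TrxR1, dispensed at 90 nM, was prereduced with 400 uM NADPH (final) for 5 min at ~22 deg C, then incubated with compound 15 min before 400 uM selenite. A first-read NADPH fluorescence drop versus no-compound background flagged substrates.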
Sfp PPTase inh – inhibitors of Bacillus subtilis Sfp phosphopantetheinyl transferase; Potency, µM, without a hit: largest response in the series, negative = inhibition, hits mostly inhibitors; Q9F4F7; Biochemical Sfp PPTase activity, qHTS; actives 3.5% (n = 310,000);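 also: the enzyme is Sfp with the accession as filed and its product quenches rhodamine fluorescence; 0% = enzyme reaction without inhibitor and -100% = no enzyme wells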
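Step 1, compound plus 15 nM Sfp-PPTase, 15 min, room temperature. Step 2, add rhodamine-CoA (5 uM) and BHQ-2-YbbR (12.5 uM). Step 3, read 525/598 nm fluorescence at 0 and 30 min.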
IDH1 R132H inh – blocks human mutant IDH1 R132H enzyme. IDH1-R132H enzyme, NADPH consumption, diaphorase/resazurin fluorescence. actives 0.093% (n = 390,000). Potency, µM (series often up to 76.6 µM), for inactives: top-dose activity change, negative = inhibition, usual class: inhibitors. AID 602179. O75874; also: nearly all actives have a fitted effect of over 65% in size
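IDH1-R132H (0.5 ug/mL dispensed) in pH 7.5 Tris buffer was preincubated 30 min with compound, then given a substrate mix of 0.016 mM NADPH and 2 mM alpha-KG for 80 min at room temperature; remaining NADPH was read by diaphorase/resazurin fluorescence.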
VDR inhibitor – blocks the human vitamin D receptor | P11473 | VDR-SRC2-3 peptide fluorescence polarization, 2 h | Potency, µM, without a hit: max response, negative = inhibition, usual class: inhibitors | actives 0.93% (n = 400,000) | AID 504847
Target sequence (P11473 whole entry, looked up): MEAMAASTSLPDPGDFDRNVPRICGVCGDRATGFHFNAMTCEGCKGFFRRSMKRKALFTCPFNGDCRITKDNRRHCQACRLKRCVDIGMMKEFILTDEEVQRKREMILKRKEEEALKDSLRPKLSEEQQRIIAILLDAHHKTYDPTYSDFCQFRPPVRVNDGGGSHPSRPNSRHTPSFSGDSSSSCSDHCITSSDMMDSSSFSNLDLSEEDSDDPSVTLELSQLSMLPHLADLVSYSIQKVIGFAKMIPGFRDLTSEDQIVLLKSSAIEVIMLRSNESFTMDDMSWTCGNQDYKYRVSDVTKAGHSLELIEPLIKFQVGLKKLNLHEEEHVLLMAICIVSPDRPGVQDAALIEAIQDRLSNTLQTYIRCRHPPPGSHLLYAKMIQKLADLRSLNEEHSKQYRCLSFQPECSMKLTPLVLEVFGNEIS
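Signal is fluorescence polarization, reporting how far test compounds block the interaction of VDR with the SRC2-3 coregulator peptide after a 2 h room-temperature incubation.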
PLK1 PBD inh – inhibitors of human PLK1 polo-box domain binding | Plk1 PBD binding of FITC phosphopeptide, fluorescence polarization | actives 2.8% (n = 360,000) | AID 720504 | Potency, µM, for inactives: max response, negative = inhibition, hits mostly inhibitors; also: series mostly up to about 57 µM; nearly all actives have a fitted effect of over 65% in size
TrxR1 inh – blocks rat thioredoxin reductase 1 | Potency, µM (titrated, usually from 114 µM), for the others: at the highest dose activity change, negative = inhibition, hits mostly inhibitors | recombinant rTrxR1, NADPH fluorescence consumption, selenite substrate | O89049 | actives 1% (n = 390,000); also: nearly all actives have a fitted effect of over 65% in size
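Rat TrxR1 (90 nM in the dispensed reagent) was pre-reduced with 400 uM NADPH for 5 min at room temperature, then incubated with compound for 15 min. After 400 uM selenite was added, NADPH fluorescence (Ex 340/Em 450 nm) was followed for 8 min.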
Starred values were filed as active, the others as inactive; ? = inconclusive; . = no result shown; ! = not active in a repeat; [ ] = dose if it differs, or a comment. Calls follow the shape of the dose curve; as a rule, active = well fitted curve in the direction sought with a large enough effect; inconclusive = small, poorly fitted or top-dose-only effect, or another doubt; inactive = no such curve, though single readings can be large; an effect the other way counts as inactive or inconclusive. Unless noted, % is scaled to controls: 0 for no effect and ±100 for the full control effect; potency is read from the fitted curve at half-maximal effect.

SMILES	TrxR1 substrate	Sfp PPTase inh	IDH1 R132H inh	VDR inhibitor	PLK1 PBD inh	TrxR1 inh
CCCOc1cccc(C(=O)Nc2cccnc2)c1	13%	26%	2%	-7%	-10%	22%
COCCCNCCOCCSc1ccc(Cl)cc1	-11%	50µM*	2%	-4%	-8%	-17%
O=C(CSc1ncnc2c1oc1ccccc12)NCc1ccco1	7%	28µM*	2%	-10%	-16%	?
N#C/C(=C/c1ccc(Br)o1)C(N)=S	.	35µM*	.	.	.	.
CC(/C=N/n1c(-c2n[nH]c3c2CCC3)n[nH]c1=S)=C\c1ccco1	2%[57.1 µM]	45µM*	-10%	-4%	-24%	?
Cc1ccc(C(=O)NNS(=O)(=O)c2ccccc2[N+](=O)[O-])cc1	-11%	-18%	0%	-2%	27µM*	11%[57.1 µM]
CSCC[C@H](N)C(=O)N[C@@H](CCCN=C(N)N)C(=O)N[C@@H](CC(C)C)C(=O)N[C@@H](Cc1ccccc1)C(=O)N[C@H](C(=O)O)C(C)C	.	-1%	.	5%	.	.
O=C(O)c1cc(N(Cc2ccccc2O)Cc2ccccc2O)ccc1O	1%	56µM*	.	?	.	40µM*
COc1cc(NC(=O)c2cccc(Cl)c2)c(OC)cc1NC(=O)CN1CCCCC1	4%[57.1 µM]	-6%	8%	-25%	30µM*	13%[57.1 µM]
COCCN1C(=O)c2oc3ccccc3c(=O)c2C1c1ccc(C(=O)OC)cc1 (stereo not drawn)	8%[57.1 µM]	-5%	-7%	-16%	-22%	17%[57.1 µM]
CCn1nnnc1SCC(=O)N1CCCc2ccccc21	0%	18%	5%	-19%	27µM*	-13%
CCC(C)NC(=O)c1ccc2nc(-c3ccco3)c(-c3ccco3)nc2c1 (stereo not drawn)	-10%	.	.	50µM*	.	2.8µM*
CCOC(=O)c1cc(-c2ccccc2)sc1NC(=O)COC	5%	?	-1%	-16%	-18%	2%
CCC1CCc2c(sc(N)c2C(N)=O)C1 (stereo not drawn)	-13%	.	2%	?	?	-25%
CCN(Cc1nc(-c2ccc(OC)cc2)no1)C(=O)c1ccoc1C	-7%	1%	-3%	28%	-10%	-6%
Cc1ccccc1N1CC(=O)N(c2ccccc2C)CC1=O	0%	17%	0%	-2%	0%	1%
COc1ccccc1NS(=O)(=O)c1cc(NC(=O)c2ccccc2F)ccc1N1CCOCC1	3%[57.1 µM]	-2%	18%	-1%	27µM*	22%[57.1 µM]
Cc1ccc(C)c(NC(=O)CSc2nc3nc(-c4cccs4)cc(C(F)(F)F)c3c(=O)[nH]2)c1	20%	?	-3%	-11%	21µM*	14%
COc1ccc(C(C[N+](=O)[O-])c2c(-c3ccccc3)cc3ccccn23)cc1OC (stereo not drawn)	-5%	-28%	4%	-11%	-28%	16µM*
O=C(O)c1cc(-c2ccco2)nc2ccc(Br)cc12	0%	13µM*!	14%	20µM*!	4.2µM*!	1.3µM*!
O=C(c1ccc2c(c1)N(Cc1ccc(Cl)cc1)C(=O)c1ccccc1S2(=O)=O)N1CCCCCC1	-3%	.	8%	-4%	.	11%
S=C(c1ccc(-c2ccc(Cl)cc2Cl)o1)N1CCCCC1	-11%	56µM*	-2%	-8%	-21%	-22%
CC(=O)Nc1nc2c(s1)CCc1ccccc1-2	0%	-9%	2%	13%	-1%	21%
COC(=O)/C=C\C(C#N)(C#N)N=Cc1ccc(OC)cc1	-5%	.	6%	13µM*	9.5µM*	2.2µM*
CC(=O)N[C@@H](CC(C)C)C(=O)N[C@@H](CCCNC(=N)N)C(=O)N[C@@H](Cc1cnc[nH]1)C(=O)N[C@@H](Cc1ccc(O)cc1)C(=O)N[C@@H](CC(C)C)C(=O)N[C@@H](CC(N)=O)C(=O)N[C@@H](CC(C)C)C(=O)N[C@@H](CC(C)C)C(=O)N[C@H](C(=O)N[C@@H](CCCNC(=N)N)C(=O)N[C@@H](CCC(N)=O)C(=O)N[C@@H](CCCNC(=N)N)C(=O)N[C@@H](Cc1ccc(O)cc1)C(N)=O)[C@@H](C)O	.	4%	.	6%	.	.
SMILES	TrxR1 substrate	Sfp PPTase inh	IDH1 R132H inh	VDR inhibitor	PLK1 PBD inh	TrxR1 inh
COc1ccccc1N1CCN(c2nc3ccc(C(=O)c4ccccc4)cc3n3c(C)nnc23)CC1	1%	.	12%	2%	.	24%
O=C(CCC(=O)c1cccs1)OCc1nnc(-c2ccccc2)o1	-1%	12%	6%	-13%	27µM*	7%
O=C(CNC(=O)OCc1ccccc1)Oc1ccc2ccc(=O)oc2c1	251%	6%	0%	?	?	25µM*
c1ccc(-c2csc(Nc3cccnc3)n2)cc1	10%[57.1 µM]	32µM*	6%	-6%	0%	39%[57.1 µM]
CN(C)Cc1ccccc1-c1cncnc1Nc1ccncc1	.	8%	.	1%	.	.
Cc1ccc(C2=[N+]([O-])C3(CCCCC/C3=N\NC(N)=S)N(O)C2(C)C)o1 (stereo not drawn)	.	71µM*	.	.	.	.
CC(=O)Nc1nonc1-c1nc2ccccc2n1N(C(C)=O)C(C)=O	24%	-5%	6%	-11%	-27%	56µM*
CCc1ccc(NC(=O)CCCc2nc(-c3ccco3)no2)cc1	-14%	.	-11%	-14%	.	-4%
O=C(O)CCC(=O)NNC(=O)CCCOc1ccc(Cl)cc1Cl	5%[57.1 µM]	10%	0%	-9%	?	11%[57.1 µM]
CCN1C(=O)[C@H]2[C@H]3[C@H](O)[C@H](O)C/C(=N/OCc4ccccc4)[C@@H]3CC[C@@H]2C1=O	.	5%	.	.	.	.
N#CCCSc1ccccc1NC(=O)c1cc(=O)c2ccccc2o1	-12%	22µM*	-1%	-22%	-25%	5%
COc1ccc(-c2[nH]ncc2CN2CCC(N3CCSCC3)CC2)c(F)c1	10%[57.1 µM]	6%	0%	-27%	15µM*	-4%[57.1 µM]
C=CCNc1nnc(SC2CC(=O)N(c3ccc(OC)cc3)C2=O)s1 (stereo not drawn)	11%	?	-1%	-19%	27µM*	4µM*
C=C1C=C(C(F)F)n2ncc(C(=O)Nc3ccc(N(CC)CC)cc3)c2N1	4%	.	.	.	.	4%
CN(Cc1ccco1)c1ncnc2ccc(-c3cccc(NS(C)(=O)=O)c3)cc12	.	-6%	.	?	.	.
CC1(C)[C@@H]2CC[C@]1(C)[C@@H](OC(=O)CSC#N)C2	.	5%	.	50µM*	.	.
CCCN1C(=O)/C(=C/c2ccc(C)s2)SC1=Nc1ccc(OC)cc1	-7%	-4%	6%	-1%	2%	7%
CCc1ccc(Nc2cc(C(=O)NCCCN3CCOCC3)c3ccccc3n2)cc1	-3%	35µM*	13%	5%	7%	2%
Cc1ccc(/C=C/C(=O)Nc2sc(C)c(C)c2C(=O)OC(C)C)o1	5%	?	1%	-20%	-4%	?

Source: PubChem BioAssay (National Center for Advancing Translational Sciences (NCATS))
